Laboratory results published in PubChem BioAssay (Tox21).
The source made the active and inactive calls. Entries that show only a call come without a potency. Calls come from the whole dose curve; as a rule, active = well fitted curve in the direction sought with a large enough effect in the repeat runs; inconclusive = weak or mixed curves; inactive = flat fitted curve, though single readings scatter.

test: qHTS assay to test for compound auto fluorescence at 460 nm (blue) in HEK293 cell free culture (AID 720681); conditions: cell-free medium, autofluorescence 405/460 nm (blue); series mostly up to 46 µM
Excerpt: U.S. Tox21 Program National Center for Advancing Translational Sciences [NCATS] NIH Chemical Genomics Center [NCGC] U.S. Environmental Protection Agency [EPA] National Institutes of Environmental Health Sciences [NIEHS] National Toxicology Program [NTP] U.S. Food and Drug Administration [FDA] Tox21 Assay Overview: Compound auto fluorescence often interferes with screening of the compound library against various biological targets and signaling pathways. Some of these compounds may have fluorophoric properties. Such properties may interfere with the assay outputs resulting in false positives and/or negatives. To decrease such complications and ensure the compound activities are relevant in terms of biological response, the Tox21 10K compound library was screened for auto fluorescence. From the fluorophores used as reporter signals in our screening assays, the auto fluorescence equivalencies of compounds against three fluorophores have been evaluated: Triamterene, Fluorescein and Rose Bengal sodium for blue, green and red fluorescence, respectively. The fluorescence intensities were measured using Excitation/Emission wavelengths at 405/460nm, 485/535nm and 540/590nm for blue, green and red labels, respectively. This assay includes the blue fluorescence data.
Tox21 Assay Protocol Summary: 5 uL of culture medium (DMEM containing 10% FBS) per well was dispensed into black wall/clear bottom 1536-well plates using a Multidrop Combi Dispenser (ThermoFisher Scientific, Waltham, MA). After 23 nL compound or DMSO vehicle was transferred into assay plate by a pintool work station (Kalypsys, San Diego, CA), fluorescence intensities in the assay plates were measured by an Envision (PerkinElmer, Shelton, CT) plate reader using three labels for measuring blue, green and red fluorescence at […] 460, 535 and 590nm respectively.

Row | Structure (SMILES) | Potency
1 | O[C@H]1[C@H]2[C@H](O)CCCN2C[C@H]1O | inactive
2 | COc1cc(OC)c(OC)cc1C=O | inactive
3 | NC(=O)CN1CC(O)CC1=O (stereo not given) | inactive
4 | CC(C)[C@@]1(NC(=O)[C@@H]2C[C@@H]3c4cccc5[nH]cc(c45)C[C@H]3N(C)C2)O[C@@]2(O)[C@@H]3CCCN3C(=O)[C@H](Cc3ccccc3)N2C1=O | inactive
5 | CCCCCN(C)CCC(O)(P(=O)(O)O)P(=O)(O)O | inactive
6 | COc1ccc(OC)c(C[C@H](C)N)c1 | inactive
7 | Clc1ccccc1-c1ccccc1Cl | inactive
8 | CCCN1CCC[C@H](c2cccc(O)c2)C1 | inactive
9 | CNC(C)CC1CCCCC1 (stereo not given) | inactive
10 | CC1COC(Cn2cncn2)(c2ccc(Oc3ccc(Cl)cc3)cc2Cl)O1 (stereo not given) | inactive
11 | c1cc2c(c(NC3=NCCN3)c1)CCCC2 | inactive
12 | C[N+]1(C)CCCCC1COC(=O)C(O)(c1ccccc1)c1ccccc1 (stereo not given) | inactive
13 | COc1cc([C@@H]2c3cc4c(cc3[C@@H](O)[C@H]3COC(=O)[C@H]23)OCO4)cc(OC)c1O | inactive
14 | CN1CCCC(=C(c2cccs2)c2cccs2)C1 | inactive
15 | CCCC(=O)OC(C(Cl)(Cl)Cl)P(=O)(OC)OC (stereo not given) | inactive
16 | CCCCNC(C)(C)[P+](=O)O | inactive
17 | O=C(C[C@@H]1NCCC[C@H]1O)Cn1cnc2cc(Br)c(Cl)cc2c1=O | inactive
18 | CCCCCc1cc(O)c2c(c1)OC(C)(C)c1ccc(C)cc1-2 | inactive
19 | COC([CH2][Hg])CNC(=O)c1ccccc1OCC(=O)O (stereo not given) | inactive
20 | C=CC[C@]1(O)CC[C@H]2[C@@H]3CCC4=CCCC[C@@H]4[C@H]3CC[C@@]21C | inactive

Row | Structure (SMILES) | Potency
21 | C[C@]12CC[C@H]3[C@@H](CCC4=C(Cl)C(=O)CC[C@@]43C)[C@@H]1CC[C@@H]2O | inactive
22 | COc1ccc(OC)c([C@@H](O)[C@H](C)N)c1 | inactive
23 | C=CCC1([C@@H](C)CCC)C(=O)NC(=O)NC1=O | inactive
24 | CC(C)CCC(=O)O[C@H]1CC[C@H]2[C@@H]3CCC4=CC(=O)CC[C@]4(C)[C@H]3CC[C@]12C | inactive
25 | C[C@]12C=CC(=O)C=C1CC[C@@H]1[C@@H]2CC[C@]2(C)OC(=O)CC[C@@H]12 | inactive
26 | CC(=O)O[C@H]1C[C@H](O[C@H]2[C@@H](O)C[C@H](O[C@H]3[C@@H](O)C[C@H](OC4CC[C@@]5(C)[C@H](CC[C@@H]6[C@@H]5CC[C@]5(C)[C@@H](C7=CC(=O)OC7)CC[C@]65O)C4)O[C@@H]3C)O[C@@H]2C)O[C@H](C)[C@H]1O[C@@H]1O[C@H](CO)[C@@H](O)[C@H](O)[C@H]1O (stereo not given in full) | inactive
27 | COc1ccc2c3c1O[C@H]1C(=O)CC[C@H]4[C@@H](C2)N(C)CC[C@]314 | inactive
28 | OC(c1ccccc1)(c1ccccc1)C1CN2CCC1CC2 (stereo not given) | inactive
29 | CCN(CC)CCO[C@H]1CC[C@@]2(C)C(=CC[C@@H]3[C@@H]2CC[C@]2(C)C(=O)CC[C@@H]32)C1 | inactive
30 | COc1ccc2c3c1O[C@H]1[C@@H](O)C=C[C@H]4[C@@H](C2)NCC[C@@]341 | inactive
31 | [2H]C([2H])([2H])[C@H](N)Cc1ccccc1 | inactive
32 | O=C(O)/C=C\C(=O)O | inactive
33 | C[C@@H]([C@H](O)c1ccccc1)N(C)C | inactive
34 | CN1CC[C@@]23CCCC[C@@H]2[C@@H]1Cc1ccc(O)cc13 | inactive
35 | CCOc1ccc2c3c1O[C@H]1[C@@H](O)C=C[C@H]4[C@@H](C2)N(C)CC[C@@]341 | inactive
36 | Oc1cccc[c]1[Hg][Cl] | inactive
37 | O=P1(N(CCCl)CCCl)NC(OO)CCO1 (stereo not given) | inactive
38 | Oc1cc[c]([Hg][Cl])cc1 | inactive
39 | COC(=O)[C@@H]1[C@H]2CC[C@@H](C[C@H]1OC(=O)c1ccccc1)N2C | inactive
40 | CC(C)=CCN1CC[C@]2(C)c3cc(O)ccc3C[C@H]1[C@H]2C | inactive
